Reference: PubChem BioAssay (NCI)
Compounds without any hit were thinned out: in the full panel of roughly 83,000, 20% have a hit.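 Method: cells in 96-well plates; compound added at one concentration; 48 h incubation; percent growth measured; values under 10 scored active.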 Unmarked numbers belong to inactive results. Activity calls are given as the source filed them.

tested on: MDA-MB-468 breast; assay: NCI-60 one-dose screen, 48 h (100 = growth as untreated, 0 = no growth, -100 = all killed); conditions: 10 µM unless noted

| Compound | growth |
| --- | --- |
| CC(C)CCNCC(O)Cn1c2ccccc2c2ccccc21 (stereo not given) | 2.41% (active) |
| N#Cc1cn(Cc2ccc(Cl)cc2Cl)c(C(=O)c2ccc(Br)cc2)c1N | 75.5% |
| N#Cc1c(Oc2ccc([N+](=O)[O-])cc2)nc2sc3cc(Cl)ccc3n2c1=N | -39.8% (active) |
| CCOc1c(C#N)c(Nc2ccc(S(N)(=O)=O)cc2)c(C#N)c2nnc(C)n12 | 105% |
| COc1ccc(C(=O)c2cc(OC)c(OC)c(OC)c2)cc1/C=C/C(=O)c1ccc(O)cc1 | 34.3% |
| CCOC(=O)c1c(NCC(=O)Nc2cccc([N+](=O)[O-])c2)sc(C(C)=O)c1C | -22.5% (active) |
| CC(C)(C)CC(C)(C)N(CSc1ccc(Cl)cc1)CSc1ccc(Cl)cc1 | 63.7% |
| COc1cc([C@@H]2c3cc4c(cc3[C@H](O)[C@H]3COC[C@@H]23)OCO4)cc(OC)c1OC | 58% |
| CSc1ccc2c(c1)C(N1CCN(C)CC1)Cc1ccccc1S2 (stereo not given) | -66.4% (active) |
| Cc1cc(-c2ccccc2)c(C)n1Cc1ccc(Cl)cc1 | 27.7% |
| COc1ccc(NC(=S)/N=c2\oc3c(OC)cccc3cc2-c2cc3ccccc3[nH]2)cc1 | 82.1% |
| COC(=O)c1ccc2c(c1)c1c(C)c3ccncc3c(C)c1n2C | 39.5% |
| O=C1C2=C(CCN(Cc3ccccc3)C2)N2CCN=C2N1Cc1ccc(F)cc1F | 5.49% (active) |
| O=C1OC(/C=C/c2ccccc2)=NC/1=C/c1ccccc1[N+](=O)[O-] | 101% |
| CCCCCCCCCC(C)NC(=O)CCl (stereo not given) | 95.4% |
| CCOc1ccccc1NC(=O)CCl | 79.4% |
| O=C1c2ccccc2C(=O)c2c(O)c(Cl)cc(O)c21 | -15.7% (active) |
| COc1ccc(NC(=O)c2sc3nc(C)c(C(=O)/C=C/c4cccc(OC)c4)cc3c2N)cc1 | 27.9% |
| CCOC(=O)c1nc2c3ccccc3cnn2c1C(=O)c1ccc(OC)cc1 | 105% |
| COc1ccc(C2=Nn3c(nnc3-n3nc(C)cc3C)SC2)cc1 | 22.2% |

| Compound | growth |
| --- | --- |
| O=C(Nc1ccc(Nc2ccncc2)cc1)c1ccc(Nc2ccnc3ccc([N+](=O)[O-])cc23)cc1[N+](=O)[O-] | 21.7% |
| CCOc1ccc(C(CN2CCOCC2)C(C)=O)cc1OC (stereo not given) | 13.9% |
| Cc1cc(N=O)cc(C(C)(C)C)c1O | 91% |
| COC(=O)C(N)CC(C)C (stereo not given) | 98% |
| Cc1nc2cc(Nc3nc(N4CCCCC4)nc(N4CCOCC4)n3)ccc2n1Cc1ccccc1 | 70.1% |
| FC(F)(F)c1ccc(-c2cn3nc(-c4c[nH]c5ccc(Br)cc45)sc3n2)cc1 | 103% |
| NS(=O)(=O)c1ccc(Nc2nc(N/N=C/c3ccc4c(c3)OCO4)nc(Nc3ccccc3)n2)cc1 | 46.4% |
| CCc1cccc2c3c(sc12)C(c1ccc(Cl)cc1)C(C#N)=C(N)O3 (stereo not given) | -7.98% (active) |
| COc1cc(OC)cc(C(=O)Nc2sc3c(c2C(N)=O)CCC(=O)C3)c1 | 37.1% |
| O=S(=O)(Nc1ncccn1)c1ccc(Nc2ccc3nnc(-c4ccncc4)n3n2)cc1 | 103% |
| Cn1cc(-c2nn3cc(-c4ccccc4)nc3s2)c2ccccc21 | 71.5% |
| CC(C)=CC/C=C(/C)[C@H]1CC[C@]2(C)[C@@H]1CC[C@@H]1[C@@]3(C)CCC(=O)NC(C)(C)[C@@H]3CC[C@]12C | -17.7% [100 µM] (active) |
| CCN1CCN(CCCN(C[C@H]2Cc3ccccc3CN2)[C@H]2CCCc3cccnc32)CC1 | 87.1% |
| CCN(CC)c1ccc(/C=C2\Oc3ccc(O)c(I)c3C2=O)cc1 | 61.6% |
| Cn1nc(C(C)(C)C)cc1NC(=O)Cc1ccc(/C=C2\C(=O)Nc3ccccc32)cc1 | 20% |
| Cn1c(=O)c(F)c(Nc2ccc(I)cc2F)c2c(=O)n(C[C@@H](O)CO)cnc21 | 77.9% |
| CC(C)(C)n1cc(-c2ccnc(NCCNS(=O)(=O)c3cccc4ccccc34)c2)c(-c2cccc(O)c2)n1 | 46.2% |
| O=S(=O)(NCCCNc1nccc(-c2c(-c3cccc(F)c3)nc3sccn23)n1)c1cccc(F)c1 | 33% |
| NC(Cc1ccc(O)c([N+](=O)[O-])c1)C(=O)O (stereo not given) | 101% |
| CCCCCCCCCCCCCCCCC(Br)C(=O)O (stereo not given) | 96% |
